The campaign covered roughly 320,000 compounds. About 22,000 (6.9%) were called active. A call without a number means that no potency is given here. Inconclusive results (about 27%) are left out. The call rests on the fitted dose curve; in most records, active means well fitted inhibition curve with a large enough effect; inconclusive means small, poorly fitted or top-dose-only effect, or another doubt; inactive means no such curve, though single readings can be large or run the other way. This excerpt belongs to a sample that is enriched for actives.
Potency means the concentration at half of the fitted maximal effect.

The assay in a line: Primary qHTS for delayed death inhibitors of the malarial parasite plastid, 96 hour incubation. Conditions: P. falciparum luciferase reporter growth; series mostly up to 28.7 µM. Summed up: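 Erythrocytes infected with luciferase-expressing P. falciparum were dispensed at 2% hematocrit and 0.05% parasitemia (final), then incubated with compounds 96 hours at 37 C in 5% CO2. Luminescence after detection reagent addition reported growth.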
In general terms: Quantitative high-throughput screening tests each substance at several concentrations.
As to `CC(=O)Nc1ccc(C(=O)CSc2nc3ccc(C)cc3[nH]2)cc1`, the Potency result was “inactive”.
As to `COc1ccc2nc(SCC(=O)Nc3c(C)cc(C)cc3C)[nH]c2c1`, the Potency result is “inactive”.
`COc1cccc(OCc2nnc3n2N=C(c2ccccc2)C(CC(=O)O)S3)c1` (stereo unspecified): the Potency result was “inactive”.
In the case of `CCn1c(SCC(=O)Nc2ccccc2F)nc2c(c1=O)SC(C)C2` (stereo unspecified), the Potency is 11.7 µM (active).
As for `COc1cccc(NC(=O)CN(C)C(=O)CSCc2nc3scc(-c4cccs4)c3c(=O)[nH]2)c1`, the Potency result is “inactive”.
On to `CCOC(=O)C1(Cc2ccccc2C)CCCN(S(C)(=O)=O)C1` (stereo unspecified), for which the Potency result was “inactive”.
On to `O=C(Nc1nonc1-c1ccc(Cl)cc1)c1ccco1`, for which the Potency entry is “inactive”.
For `Nc1nnn(CC(=O)N/N=C/c2ccc(O)cc2)n1` the value was “inactive”; for `COc1ccccc1CN1CCN(Cc2cc(OC)c(OC)cc2OC)CC1`, “inactive”; for `CCOC(=O)c1c(CNCc2ccccc2F)c2sc(C)cc2n1C`, “inactive”.
On to `CN(CC(=O)Nc1ccc(F)cc1)CC(=O)N1CCCCC1`, for which the Potency entry is “inactive”.
Consider `O=C(CNC(=O)c1ccc(Br)o1)Nc1ccccc1`, for which the Potency was 13.1 µM (active).
For `Cc1sc2ncn(CC(=O)NCCCC(=O)NCc3ccc(F)cc3)c(=O)c2c1C`, the Potency entry was “inactive”.
For `COC(=O)c1ccc(NC(=O)c2cc(Cl)ccc2OC)cc1`, the Potency entry was “inactive”.
Turning to `CC(C)(C)C(=O)NC1CC2CCCC(C1)N2C(=O)Nc1ccccc1F` (stereo unspecified), the Potency entry was “inactive”.
For `COc1ccc(C2NC(=O)N(C)C(C)=C2[N+](=O)[O-])cc1` (stereo unspecified) the value was “inactive”.
On to `CC(C)CC(=O)N1CCN(Cc2cccc(Cl)c2)CC1`, for which the Potency result is “inactive”.
Turning to `O=C(COC(=O)c1ccc2ncsc2c1)Nc1ccc(Cl)cc1`, the Potency result is “inactive”.
On to `CC(=O)Nc1ccccc1OC(=O)N1CCOCC1`, for which the Potency result was “inactive”.
In the case of `COc1cc(Cl)c(C)cc1NC(=O)CN1CCCCCC1`, the Potency entry is “inactive”.
With `CCOc1ccc2nc(N3CCCN(C(=O)Nc4ccccc4C)CC3)c(C#N)cc2c1`, the Potency is 13.1 µM (active).
Consider `O=C(Nc1ccc(F)cc1)C1CCCN(S(=O)(=O)c2ccc(-n3cnnn3)cc2)C1` (stereo unspecified), for which the Potency result is “inactive”.
Consider `NC(=O)C1CCN(C(=O)c2ccc3c(=O)n(Cc4cccc(Br)c4)c(=S)[nH]c3c2)CC1`, for which the Potency result was “inactive”.
`COc1ccc([C@H]2CC(=O)C=C(c3ccc(C)cc3)C2)cc1`: the Potency result was “inactive”.
For the compound `COCCn1c(SC(C)C(=O)NC2CC2)nnc1-c1cccc(C)c1` (stereo unspecified), the Potency result is “inactive”.
Take `O=c1[nH]c(CSc2ccccc2)nc2c1oc1ccccc12`: the Potency is 5.22 µM (active).
Regarding `COCCCn1c(SCC(=O)NC2CCCC2)nnc1-c1ccccc1`, the Potency entry is “inactive”.
For `CCCCn1nc(C(=O)Nc2cccc(C(=O)NC3CC3)c2)c2ccccc2c1=O` the value was 11.7 µM (active); for `COc1ccccc1NC(=S)N1CCN(C(c2ccccc2)c2ccccc2)CC1`, “inactive”.
As for `CCCN(CC(=O)Nc1ccc(C(N)=O)cc1)CC(=O)Nc1ccccc1C`, the entry is “inactive”.
As for `Cc1sc2c(c1C)c(=O)n(-c1ccccc1)c(=O)n2CC(=O)NCC1CCCO1` (stereo unspecified), the entry is “inactive”; as for `CCOCCCNC(=S)N1CCC(NC(=O)C2CCCCC2)CC1`, “inactive”.
Take `CC(C)CNc1ncnc2c1cnn2Cc1ccc(Cl)cc1`: the Potency is 11.7 µM (active).
Turning to `O=C(Nc1ccc2c(c1)OCCO2)C(c1ccc(F)cc1)N1CCCCC1` (stereo unspecified), the Potency is 8.28 µM (active).
As to `Cc1ccc(S(=O)(=O)N2CCC(C)CC2)cc1C(=O)NCc1ccccn1`, the Potency entry is “inactive”.
In the case of `CC1(C)CC(=O)C=C(N2CCCC2)C1`, the Potency entry is “inactive”.
Turning to `O=C(Nc1nc(-c2ccc3c(c2)OCO3)cs1)c1ccncc1`, the Potency is 4.15 µM (active).
On to `CCCCC(=O)N/N=C(\C)CC(=O)Nc1cc(Cl)ccc1OC`, for which the Potency result was “inactive”.
Turning to `CC(=O)NC1(c2cccc(F)c2)CCN(CC(=O)NC(C)C)CC1`, the Potency is 1.85 µM (active).
Consider `COc1ccc(C(=O)N(C)CC(O)c2ccccc2)cc1OC1CCN(C(C)=O)CC1` (stereo unspecified), for which the Potency result was “inactive”.
With `COc1ccccc1C(=O)N(Cc1ccc(C)o1)C1CCS(=O)(=O)C1` (stereo unspecified), the Potency entry is “inactive”.
With `O=C(NC1CC2CCCC(C1)N2C(=O)N1CCCCC1)C1CCCCC1` (stereo unspecified), the Potency was 14.7 µM (active).
Consider `CCOc1cc(C(C(=O)NCC2CCCO2)N(C(=O)Cn2nnc3ccccc32)c2cccc(OC)c2)ccc1O` (stereo unspecified), for which the Potency entry is “inactive”.
In the case of `O=C(Nc1cccc([N+](=O)[O-])c1)c1ccc2c(c1)OCO2`, the Potency entry was “inactive”.
For `Cc1ccc2c(c1)C1CN(C)CCC1N2C(=O)c1ccccc1NS(=O)(=O)c1ccc(F)cc1C` (stereo unspecified) the value was 9.28 µM (active).
On to `Cc1ccc(S(=O)(=O)N2CCC(C(=O)OCC(=O)N(C)c3ccccc3)CC2)cc1C`, for which the Potency entry was “inactive”.
Turning to `O=C(CCCN1C(=O)/C(=C/c2cccs2)SC1=S)Nc1ccc(O)cc1`, the Potency result was “inactive”.
Consider `O=C(CCc1c[nH]c2ccccc12)NCCOc1ccccc1`, for which the Potency entry was “inactive”.
With `CCCc1cc(=O)[nH]c(SCC(=O)N2C(C)CCCC2C)n1` (stereo unspecified), the Potency result is “inactive”.
Turning to `Cc1ccc(C)c(OCC(=O)NNC(=O)C2CCC2)c1`, the Potency entry was “inactive”.
Regarding `Cc1ccc(NC(=O)C(CC(=O)O)C2CCCO2)c(C)c1` (stereo unspecified), the Potency result is “inactive”.
Regarding `COC(=O)c1ccc(NC(=O)CSc2nc(N)c(NC(=O)c3ccc(Br)o3)c(=O)[nH]2)cc1`, the Potency entry was “inactive”.
`O=C(COc1ccccc1Cl)Nc1ccccc1C(=O)NC1CC1`: the Potency entry is “inactive”.
Regarding `Cc1ccc(S(=O)(=O)/N=C(\N)c2ccc(F)cc2)cc1`, the Potency result was “inactive”.
For `Nc1nc(SCC(=O)Nc2cc(C(F)(F)F)ccc2Cl)[nH]c(=O)c1NC(=O)c1ccco1` the value was “inactive”; for `Nc1c(N(CCCO)C(=O)C2CCCC2)c(=O)[nH]c(=O)n1Cc1ccccc1`, “inactive”.
Take `COc1cccc(N2CC(NS(=O)(=O)c3cccs3)CC2=O)c1` (stereo unspecified): the Potency result was “inactive”.
Regarding `COc1ccccc1C(=O)N/C(=C/c1ccco1)C(=O)Nc1ccc(C(=O)O)cc1`, the Potency entry was “inactive”.
On to `COc1cc(CCC(=O)N2CCN(c3ccccc3Cl)CC2)cc(OC)c1OC`, for which the Potency result is “inactive”.
Regarding `O=C(CSc1ccc(-c2ccc(F)cc2)nn1)Nc1ccc2c(c1)OCCO2`, the Potency result was “inactive”.
Regarding `CCOc1ccc(S(=O)(=O)Nc2ccc(OC)nc2)cc1`, the Potency result was “inactive”.
In the case of `[2H]C(CCOS(N)(=O)=O)c1ccccc1` (stereo unspecified), the Potency entry is “inactive”.
For `Cc1ccc(S(=O)(=O)NCCCn2ccnc2)cc1C(=O)NC(C)C` the value was “inactive”; for `CN1/C(=c2/s/c(=C3/C(=O)N(c4ccccc4)NC3=Nc3ccccc3)n(C)c2=O)C(C)(C)c2ccccc21`, 11.7 µM (active).
As for `COc1cccc(OC)c1C(=O)Nc1ccc2c(c1)n(C)c(=O)n2C`, the entry is “inactive”.
Turning to `COc1ccc(NC(=O)CNC(=O)Cc2ccccc2)cc1OC`, the Potency result was “inactive”.

These data come from PubChem BioAssay AID504834 (National Center for Advancing Translational Sciences (NCATS), 2011).
